Bioassay records from PubChem BioAssay.
HT1080NT lethal – qHTS for induction of synthetic lethality in tumor cells producing 2HG: qHTS for the HT-1080-NT fibrosarcoma cell line; HT-1080-NT fibrosarcoma viability, CellTiter-Glo ATP luminescence, 48 h; Potency, µM (top dose mostly 46.1 µM), for inactives: top-dose activity, negative = less viability, usual class: cytotoxic; actives 1.6% (n = 360,000); AID 686970, 2013;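 further: NT is the 2HG producing partner of a matched IDH1 knockdown line; potency means the concentration at half of the fitted maximal effect; 0% = DMSO-treated cells and -100% = media-only wells without cells; nearly all actives have a fitted effect of over 55% in size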
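HT-1080-NT; 750 cells/well; 5% FBS RPMI; 48 h compound, 37 degrees C; CellTiter-Glo luminescence; curve fitting and curve-class assignment.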
TDP1 cell CPT – qHTS for Inhibitors of human tyrosyl-DNA phosphodiesterase 1 (TDP1): qHTS in cells in presence of CPT; AID 686979, 2013; chicken DT40 Tdp1-/-;hTDP1 cells + 20 nM CPT, ATP luminescence, 48 h; Potency, µM (titrated, usually from 46.2 µM), for inactives: at the highest dose activity change, negative = growth inhibition, most hits filed as inhibitors; actives 12% (n = 420,000); further: potency means the concentration at half of the fitted maximal effect; nearly all actives have a fitted effect of over 55% in size
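Chicken DT40 Tdp1-/- cells stably complemented with human TDP1 were seeded at 400 cells/well in medium containing 20 nM camptothecin, exposed to pin-transferred compounds, and grown at 37 °C for at least 48 hr. Viability was read as ATP luminescence.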
IL-1B inflam inh – qHTS for Inhibitors of Inflammasome Signaling: IL-1-beta AlphaLISA Primary Screen | activity change, % at 57.5 µM | actives 4.7% (n = 360,000) | THP-1 LPS/ATP IL-1B secretion, AlphaLISA, 16 h; stronger effect = lower value | AID 743279, 2014; in the data active means activity change below about -50%; inconclusive means mostly about -30% to -49%
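Secreted IL-1B measured by AlphaLISA bead assay after 16 h compound exposure of THP-1 cells; compounds (final up to 57.5 uM) added 1 h before LPS (250 ng/mL) and ATP (1.25 mM) stimulation; lower signal means less secretion.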
TDP1 cell noCPT – qHTS for Inhibitors of human tyrosyl-DNA phosphodiesterase 1 (TDP1): qHTS in cells in absence of CPT. DT40 Tdp1-/- hTDP1 cells, no CPT, ATP luminescence, 48 h. Potency, µM (doses to about 46.2 µM), inactives show at the highest dose activity change, negative = growth inhibition, most hits filed as inhibitors. actives 15% (n = 420,000); further: potency means the concentration at half of the fitted maximal effect; nearly all actives have a fitted effect of over 55% in size
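No-CPT arm: Tdp1-/-;hTDP1 DT40 cells (400/well) plus compounds, incubated ≥48 hr at 37 °C. Readout CellTiter-Glo luminescence.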
HT1080 IDH1KD tx – qHTS for induction of synthetic lethality in tumor cells producing 2HG: qHTS for the HT-1080-IDH1KD cell line | HT-1080 IDH1 knockdown viability, ATP luminescence, 48 h | Potency, µM (titrated, usually from 46.1 µM), for inactives: at the highest dose activity, negative = toxicity, hits mostly cytotoxic | actives 2% (n = 360,000) | AID 686971, 2013;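 further: potency means the concentration at half of the fitted maximal effect; 0% = DMSO wells and -100% = cell-free medium wells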
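CellTiter-Glo luminescence after 48 h compound exposure at 37 degrees C of IDH1-knockdown HT-1080 cells in 5% FBS RPMI. %Activity scaled between DMSO wells and cell-free media wells, with curves fitted and assigned curve classes.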
Numbers without * were called inactive; i = inactive; ? = inconclusive; / = not tested or not shown; [ ] = remark or other dose. In the library only some 19% were active in any assay of this set; here they are far more common. Unless noted, the call rests on the fitted dose curve; in most records, active means well fitted curve in the direction sought with a large enough effect; inconclusive means small, poorly fitted or top-dose-only effect, or another doubt; inactive means no such curve, though single readings can be large; an effect the other way counts as inactive or inconclusive. Unless noted, on the % scale 0 is the no-effect control and ±100 the full control effect.

SMILES	HT1080NT lethal	TDP1 cell CPT	IL-1B inflam inh	TDP1 cell noCPT	HT1080 IDH1KD tx
CN1C(=O)NC2(O)C(=O)c3ccccc3C12O (stereo unspecified)	3%	12µM*	35	10µM*	?
CC1(C)C(c2ccccc2)=NC(c2ccc(Br)cc2)N1O (stereo unspecified)	1%	17%	-18	?	0%
CC12CCC(C/C1=N\N=C1\NC(=O)/C(=C\c3ccc(Cl)cc3)S1)C2(C)C (stereo unspecified)	16µM*	?	-57*	?	21µM*
Cc1cn([C@H]2C[C@H](O)[C@@H](CNS(=O)(=O)N3CCCC3)O2)c(=O)[nH]c1=O	1%	-18%	15	-1%	6%
Cc1cccc(OCC(=O)Nc2ccc(N3CCN(C(=O)c4ccco4)CC3)cc2)c1	?	18µM*	-54*	21µM*	?
Nc1cccc(-c2nc3ccc(C(=O)c4ccccc4)cc3[nH]2)c1	13µM*	0.73µM*	49	0.82µM*	10µM*
Cc1ccc2[nH]c3nc(NN)nnc3c2c1	-11%	23µM*	20	?	-3%
COc1ccc(C)cc1NC(=O)Cn1c(=O)ccc2cc(S(=O)(=O)N3CCCC3)ccc21	/	21µM*	/	21µM*	/
COc1ccccc1CNC(=O)c1cc2ccc3ccc(C)[nH]c3c2n1	/	18µM*	/	16µM*	/
O=C(NC1CCS(=O)(=O)C1)/C(=C\c1ccco1)NC(=O)c1ccccc1 (stereo unspecified)	17%	4%	-63*	-8%	18%
CCOc1ccccc1N1CCN(C(=O)c2ccc(S(=O)(=O)Nc3ccccc3)cc2)CC1	-17%	18µM*	-8	?	-15%
CN(C)c1ccc(C(=N)Cc2ccc3ccccc3n2)cc1	0%	21µM*	29	?	-3%
Cc1ccc(C)c(NS(=O)(=O)c2ccccc2C)c1	-22%	5%	12	-5%	-4%
Cc1cccc2c1cnn2C(=O)CCC(=O)NCC(C)c1ccccc1 (stereo unspecified)	4%	-9%	17	-4%	6%
COC(=O)C1=C(N)Oc2cc(C)n(CCN3CCOCC3)c(=O)c2C1c1cccnc1 (stereo unspecified)	6%	2%	14	1%	-1%
CCOc1ccc(CC(=O)NCc2ccc3c(c2)CCN3C(C)=O)cc1OCC	/	5%	/	-3%	/
CC(O)CCC(=O)NCCNC(=O)CCC(C)O (stereo unspecified)	6%	26µM*	7	?	11%
COc1c(O)cc2c(-c3ccccc3)cc(=O)oc2c1OC	/	-3%	/	-13%	/
CC(C)C[C@H]1COc2cccc(N(C)CCO)c2S(=O)(=O)N1	18%	-1%	21	2%	?
NC(=O)C1CC(=O)N(c2ccc(OCC(=O)N3CCCC3)cc2)C1 (stereo unspecified)	4%	2%	-1	-14%	1%
COc1ccc(S(=O)(=O)N2CCCC(C(=O)NCc3ccco3)C2)cc1OC (stereo unspecified)	-6%	-19%	8	-27%	-10%
CS(=O)(=O)N(CC(=O)N1CCN(c2ccccc2)CC1)c1ccccc1Cl	14%	-4%	0	-10%	0%
C=CCn1c(COc2cccc(C)c2C)nnc1SCC(=O)N1CCN(c2ccccc2)CC1	-25%	?	-55*	?	-33%
COc1ccc(OCC(=O)Nc2cccc(S(=O)(=O)N(C)c3ccccc3)c2)c([N+](=O)[O-])c1	0%[9.24 µM]	?	5	-7%	-7%
COc1ccccc1N(CC(=O)NC1CCCC1)C(=O)CCC(=O)Nc1ccccn1	5%	0%	14	1%	29%
SMILES	HT1080NT lethal	TDP1 cell CPT	IL-1B inflam inh	TDP1 cell noCPT	HT1080 IDH1KD tx
O=C1c2cccc3cccc(c23)C(=O)N1c1ccc(O)cc1	9%	-1%	-2	5%	8%
O=C(c1ccccc1Cl)N1c2ncnn2C2(CCCCC2)[C@@H]2CCCC[C@@H]21	/	-29%	/	?	/
CCc1c(C(=O)Nc2ccncc2)csc1C	-13%	?	13	21µM*	-28%
CCn1c(/C=C/c2ccccc2C)nc2ccccc2c1=O	-6%	?	-9	?	-2%
COc1ccc(N2C(=O)CC(Sc3nnc(-c4ccccc4F)n3C)C2=O)cc1 (stereo unspecified)	17%	4.1µM*	18	5.2µM*	16%
Cc1ccc(C)c(Sc2ccc(NC(=O)CCl)cc2)c1	-16%	16µM*	-88*	18µM*	-19%
CC1CN(S(=O)(=O)c2cccc(C(=O)NCCC3=CCCCC3)c2)CC(C)O1 (stereo unspecified)	6%	12µM*	3	21µM*	5%
O=C(Nc1cccc(OC(=O)c2ccc(Br)o2)c1)c1ccccc1	10%	-2%	-14	7%	15%
Cc1ccc(Nc2nnc(-c3ccc(C)c(S(=O)(=O)N4CCOCC4)c3)c3ccccc23)cc1	/	16µM*	/	10µM*	/
COc1cc(/C=C/C(=O)Nc2ccc3[nH]c(=O)[nH]c3c2)cc(OC)c1OC	0%	3%	-72*	2%	4%
C#CCN(C[C@H]1[C@H](OC(=O)NCc2ccco2)[C@H](OC(=O)NCc2ccco2)C[C@@H](C(=O)OC)[C@H]1C(=O)OC)S(=O)(=O)c1ccc(C)cc1	-5%	21µM*	-72*	?	-5%
COc1ccc(CN2C(=O)C(C)Oc3ccccc32)cc1 (stereo unspecified)	-5%	-1%	-3	?	0%
O=C(/C=C/c1c(Cl)nc2ccccn12)N1CCN(c2ccc(F)cc2)CC1	12%	?	77	26µM*	7%
Clc1cc(Cl)cc(Nc2ccccc2CN(C/C=C/c2ccc3c(c2)OCO3)Cc2ccccc2)c1	-2%	6%	5	-9%	-1%
O=C(Nc1sc2c(c1C(=O)O)CCC2)C(=O)N1CCOCC1	3%	4%	-1	-11%	-1%
Nc1c(C(=O)Nc2ccc3c(c2)OCCO3)nnn1Cc1ccc(Br)cc1	-11%	-11%	4	-28%	-12%
